Compound activity from PubChem.
CtBP-E1A inh: qHTS Assay for Inhibitors of the CtBP/E1A Interaction; hit rate 0.49% among 340,000; CtBP / adenovirus E1A interaction (AlphaScreen); AlphaScreen GST-E1A/His-CtBP binding, 1536-well; stronger effect = lower value; activity change, % (no concentration beside the values); AID 651724, 2012; in the data active = activity change below about -65%; inconclusive = mostly about -30% to -63%
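Steps: dispense buffer (Tris pH 8.0, NaCl 300 mM, TCEP 1 mM, BSA, Tween 20); add 5X protein mix (GST-E1A, His-CtBP, 125 nM each); pin 23 nL compound; 2 h at 37 °C, dark; add 5X beads (50 ug/mL); 1 h; read.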
IL1B secr inh: qHTS for Inhibitors of Inflammasome Signaling: IL-1-beta AlphaLISA Primary Screen | THP-1 LPS/ATP IL-1B secretion, AlphaLISA, 16 h; stronger effect = lower value | activity change, % at 57.5 µM | hit rate 4.7% among 360,000 | AID 743279, 2014; in the data active = activity change below about -50%; inconclusive = mostly about -30% to -49%
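THP-1 cells pretreated 1 hr with compounds (up to 57.5 uM final), then stimulated with LPS (250 ng/mL final) plus ATP (1.25 mM final); secreted IL-1B measured by AlphaLISA after 16 hr, decreased signal indicating inhibition.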
TDP1 inh: qHTS Assay for Inhibitors of Tyrosyl-DNA Phosphodiesterase (TDP1) | Tyrosyl-DNA phosphodiesterase 1 (Homo sapiens), Q9NUW8 | recombinant TDP1, AlphaScreen DNA substrate cleavage | Potency, µM (top dose mostly 130 µM), for the others: top-dose activity change, negative = inhibition, most hits filed as inhibitors | hit rate 0.28% among 350,000 | AID 485290, 2010; note: potency is the fitted concentration of half-maximal effect; nearly all actives have a fitted effect of over 40% in size
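Signal: AlphaScreen proximity between streptavidin donor and anti-FITC acceptor beads on intact substrate. Reaction: Tdp1 1 nM, substrate 15 nM final, 5 min RT after 15 min compound preincubation.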
TDP1 cell CPT: qHTS for Inhibitors of human tyrosyl-DNA phosphodiesterase 1 (TDP1): qHTS in cells in presence of CPT; chicken DT40 Tdp1-/-;hTDP1 cells + 20 nM CPT, ATP luminescence, 48 h; hit rate 12% among 420,000; Potency, µM (top dose mostly 46.2 µM), without a hit: at the highest dose activity change, negative = growth inhibition, hits mostly inhibitors; AID 686979, 2013; note: potency is the fitted concentration of half-maximal effect; nearly all actives have a fitted effect of over 55% in size
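Cell growth measured by CellTiter-Glo luminescence after a minimum 48 h, 37 C compound exposure with 20 nM CPT in Tdp1-knockout DT40 cells stably expressing hTDP1, seeded 400/well; qHTS titration format.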
Six1-Eya2 blk: qHTS Assay for Inhibitors of the Six1/Eya2 Interaction | Homeobox protein SIX1 (Homo sapiens) + Protein phosphatase EYA2 (Homo sapiens), … | AlphaScreen GST-Six1/His-Eya2 binding, biochemical; stronger effect = lower value | activity change, % (concentration not given with the values) | hit rate 0.56% among 360,000 | AID 651725, 2012; in the data active = activity change below about -65%; inconclusive = mostly about -30% to -63%
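Compounds are tested against tagged Six1 and Eya2 proteins bridged by glutathione donor and nickel acceptor beads; after a one-hour incubation at 37 °C without light, AlphaScreen emission is recorded.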
TDP1 cell noCPT: qHTS for Inhibitors of human tyrosyl-DNA phosphodiesterase 1 (TDP1): qHTS in cells in absence of CPT; DT40 Tdp1-/- hTDP1 cells, no CPT, ATP luminescence, 48 h; Potency, µM (highest dose often 46.2 µM), without a hit: at the top dose activity change, negative = growth inhibition, most hits filed as inhibitors; hit rate 15% among 420,000; note: potency is the fitted concentration of half-maximal effect; nearly all actives have a fitted effect of over 55% in size
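Compound effects on proliferation are scored in DT40 Tdp1-/-;hTDP1 cells in the absence of CPT. ATP levels (CellTiter-Glo luminescence) are recorded after a ≥48 hr, 37 °C incubation.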
The depositor's hits bear a star; ? = inconclusive; / = no result shown; + = active, no number; [ ] = remark or other dose. Compounds with a hit are over-represented: about 18% of the library has one in this group of screens. Unless noted, calls come from the whole dose curve; as a rule, active = well fitted curve in the direction sought with a large enough effect; inconclusive = small, poorly fitted or top-dose-only effect, or another doubt; inactive = no such curve, though single readings can be large; an effect the other way counts as inactive or inconclusive. % is set by controls: 0 for no effect and ±100 for the full control effect.

SMILES	CtBP-E1A inh	IL1B secr inh	TDP1 inh	TDP1 cell CPT	Six1-Eya2 blk	TDP1 cell noCPT
COc1cccc(C(=O)N(Cc2cc3ccc(C)cc3nc2N(C)C)C2CC2)c1OC	/	/	/	-26%[9.04 µM]	/	-97%
CCOc1ccccc1NC(=O)C(OC(=O)c1ccc(CC)cc1)c1ccccc1 (configuration not stated)	15	4	-3%	16µM*	14	?
O=C(NNS(=O)(=O)c1ccc(F)cc1)c1ccc2c(c1)OCO2	1	-1	2%	-2%	-10	-1%
O=[N+]([O-])c1cc(-c2ncccn2)c([N+](=O)[O-])s1	-10	-86*	0%	2.3µM*	-12	2.9µM*
CC1(C(=O)Nc2ccccc2)CCN1C(=O)CCc1ccc(Cl)cc1Cl (configuration not stated)	9	-6	/	?	8	21µM*
COc1ccccc1CNS(=O)(=O)c1ccc2c(c1)CC(C)N2C(=O)C1CC1 (configuration not stated)	/	0	0%	?	-2	?
CC(C)c1ccc(C2NC(=O)NC3=C2CCc2ccccc23)cc1 (configuration not stated)	-6	-6	-8%	13µM*	-8	15µM*
O=c1cc(-c2ccccc2)c2ccc(O)cc2o1	0	-60*	/	-16%	-9	?
COc1cc(-c2cc3n(C)c(C)c(CCC(=O)NCc4ccccc4)c(=O)n3n2)cc(OC)c1OC	/	/	-3%	15µM*	/	-69%
Cc1cc(C)c(NS(=O)(=O)c2ccccc2)c(C)c1	-5	-7	/	7%	8	?
COc1ccc(N2CCN(c3cc(C)c4ccc(O)cc4n3)CC2)cc1	-4	3	3%	-26%	-25	?
COc1ccc(C(C)=O)cc1COC(=O)c1cnc(Cl)c(Cl)c1	10	-82*	0%	-6%	32	-3%
O=C(c1ccc2c(c1)OCO2)N(c1ccc(Cl)cc1)C1C=CS(=O)(=O)C1 (configuration not stated)	7	-20	5%	-18%	3	-12%
CC(C)CN(C(=O)CN1CCN(S(=O)(=O)c2ccc3ccccc3c2)CC1)c1c(N)n(CC(C)C)c(=O)[nH]c1=O	-6	-15	2%	-1%	3	-21%
CC1Oc2ccccc2N(CC(=O)Nc2ccc(F)cc2)C1=O (configuration not stated)	-11	-8	3%	?	10	-22%
CCCC/C(O)=C1\C(=O)CC(C)(C)CC1=Nc1ccc(N)cc1	12	0	7%	10%	-1	3%
CCN(CC)S(=O)(=O)c1ccc2nc(CCl)[nH]c2c1	-15	-82*	5%	26µM*	17	?
Oc1ccc(Cl)cc1-c1cc(C(F)(F)C(F)F)nc(-c2ccccc2)n1	-7	14	5%	29µM*	-1	16µM*
CCN(CC)CCCN=Cc1c(O)n(-c2cccc(C)c2)c(=O)c2ccccc12	/	-10	4%	?	-7	-24%
COc1ccc(-c2cc(-c3cc(OC)ccc3O)[nH]n2)cc1	-22	-8	9%	21µM*	?	?
O=C(c1nc2ccc(Cl)cn2c1CNCC[C@@H]1C[C@@H]2C=C[C@H]1C2)N1CCCCCCC1	-1	-72*	5%	?	-1	?
Cc1ccc(-n2c(=O)c3ccc(C(=O)NCc4ccco4)cc3n(Cc3ccccc3C#N)c2=O)cc1	-3	14	7%	?	-5	?
O=C(CCCN1C(=O)/C(=C/c2ccccc2)SC1=S)N1CCOCC1	24	-96*	/	?	-3	?
Cc1cc(C)n(C(=O)c2ccc(Cl)c(F)c2F)n1	17	23	5%	2%	7	-4%
Cc1ccc(C2=NC(=O)/C(=C/c3cc(O)c(O)c(Br)c3)S2)cc1	?	33	4%	18µM*	-30	16µM*
SMILES	CtBP-E1A inh	IL1B secr inh	TDP1 inh	TDP1 cell CPT	Six1-Eya2 blk	TDP1 cell noCPT
Cc1ccccc1OCC(=O)OCC(=O)c1cc(C)n(C2CC2)c1C	0	-2	7%	-4%	-14	5%
COCCN1C(=O)c2[nH]nc(-c3ccccc3O)c2C1c1ccc(OCc2ccccc2)c(OC)c1 (configuration not stated)	/	/	11%	?	/	8.2µM*
Cc1cccc(N=C2NC(=O)/C(=C/C=C/c3ccco3)S2)c1	-4	-10	3%	13µM*	?	23µM*
O=C(CSC1=Nc2ccccc2C2CC=NN12)Nc1ccc2c(c1)OCO2 (configuration not stated)	-21	?	6%	7.3µM*	-13	23µM*
CCOC(=O)/C(=N\Nc1ccccc1Cl)N1CCN(C)CC1	-4	-58*	-1%	?	-2	?
CCN(CC)CCCNC(=O)c1cc(-c2ccc(Cl)cc2)on1	1	-18	2%	?	-1	23µM*
CC[C@]12c3[nH]c4ccc(OC)cc4c3CCN1C(=O)C(CC(=O)NC/C=C(\C)CCC=C(C)C)C[C@@H]2C(=O)N1CCN(C(=O)C2CC2)CC1 (some centres not stated)	0	-62*	0%[56.1 µM]	?	-14	?
CCOc1cccc(C2c3c(-c4cc(C)ccc4O)n[nH]c3C(=O)N2Cc2ccco2)c1 (configuration not stated)	/	/	14%	?	/	?
Cc1ccc(S(=O)(=O)N2CCCCC2)cc1C(=O)N(C)CCOc1ccccc1	2	1	2%	-25%	-6	-13%
